Common to all, as to assay: NCI-60 one-dose screen, 48 h (100 = growth as untreated, 0 = no growth, -100 = all killed)
For one assay, the system named is NCI-H23 lung. Conditions: 10 µM unless noted.
A further assay concerns NCI-H226 lung. As to conditions: 10 µM unless noted.
For the next assay, the system named is NCI-H322M lung. As to conditions: 10 µM unless noted.
Another assay concerns HOP-62 NSCLC. As to conditions: 10 µM unless noted.
In the next assay the test system is NCI-H460 lung. As to conditions: 10 µM unless noted.
A further assay has as its system HOP-92 NSCLC.
A further assay has as its system NCI-H522 lung. As to conditions: 10 µM unless noted.
Another assay concerns A549/ATCC NSCLC. As to conditions: 10 µM unless noted.
The test system of another assay is 786-0 renal. As to conditions: 10 µM unless noted.
The next assay deals with COLO 205 colon. As to conditions: 10 µM unless noted.
In the next assay the test system is DU-145 prostate. Conditions: 10 µM unless noted.
The subject of another assay is K-562 leukemia. As to conditions: 10 µM unless noted.
For a further assay, the system named is MALME-3M melanoma. Conditions: 10 µM unless noted.
The next assay has as its system MDA-MB-231 breast. As to conditions: 10 µM unless noted.
The next assay relates to RXF 393 renal. As to conditions: 10 µM unless noted.
In a further assay the test system is SF-268 CNS. As to conditions: 10 µM unless noted.
The subject of the next assay is SF-539 CNS. Conditions: 10 µM unless noted.
The next assay has as its system UACC-257 melanoma. Conditions: 10 µM unless noted.
The next assay has as its system M14 melanoma. As to conditions: 10 µM unless noted.
A further assay relates to SF-295 CNS. As to conditions: 10 µM unless noted.

SMILES strings stand for the structures. Values joined by “and” are separate entries in the source; they are usually repeats but may differ in a detail not shown here. Equal entries are not always repeated. The panel holds about 83,000 compounds, 20% with a hit somewhere; the sample as a whole holds those more often.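 In brief: 96-well plates, 48 h treatment, single concentration, percent growth endpoint.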 A number with no mark means an inactive call. Active and inactive are the calls of the source. How the source made its calls: active means growth percent below 10; inactive means the rest.

For the molecule `COc1ccc(OC)c(/C=C/[N+](=O)[O-])c1`, the growth was 6.9% (active) with NCI-H23 lung; 11.8% in the assay on NCI-H226 lung; 69.6% in the assay with NCI-H322M lung; 10.5% in the assay with HOP-62 NSCLC; -4.3% (active) in the assay on NCI-H460 lung; -18% (active) in the assay with HOP-92 NSCLC (10 µM). The growth in the assay on NCI-H522 lung was -64.1% (active); in the assay with A549/ATCC NSCLC, 28.1%; with 786-0 renal, -75.2% (active); in the assay on COLO 205 colon, -51.6% (active); in the assay on DU-145 prostate, 19.8%; in the assay with K-562 leukemia it was 4.27% (active). In addition, the growth is 24.9% in the assay on MALME-3M melanoma; 5.7% (active) in the assay on MDA-MB-231 breast; -88.7% (active) in the assay with RXF 393 renal; 13.1% in the assay with SF-268 CNS; -6.84% (active) in the assay on SF-539 CNS; -12% (active) in the assay on UACC-257 melanoma. Further, the growth with M14 melanoma was -11.5% (active).

For `Cc1c(N)nc([C@H](CC(N)=O)NC[C@H](N)C(N)=O)nc1C(=O)N[C@H](C(=O)N[C@H](C)[C@@H](O)[C@H](C)C(=O)N[C@H](C(=O)NCCc1nc(-c2nc(C(=O)NCCC[S+](C)C)cs2)cs1)[C@@H](C)O)C(OC1OC(CO)C(O)C(O)C1OC1OC(CO)C(O)C(OC(N)=O)C1O)c1cnc[nH]1` (some centres undefined), the growth in the assay with NCI-H23 lung was 37.9% [2.5 µM]; with NCI-H226 lung, 37.2% [2.5 µM]; in the assay on NCI-H322M lung, 97.1% [2.5 µM]; in the assay on HOP-62 NSCLC it was 43.9% [2.5 µM]; in the assay with NCI-H460 lung it was 23.1% [2.5 µM]; in the assay on HOP-92 NSCLC (2.5 µM), -4.74% (active). The growth with NCI-H522 lung is 57.3% [2.5 µM]; in the assay on A549/ATCC NSCLC, 52.9% [2.5 µM]; in the assay on 786-0 renal it was 27.9% [2.5 µM]; with COLO 205 colon, 87.7% [2.5 µM]; in the assay on DU-145 prostate, 58.7% [2.5 µM]; in the assay on K-562 leukemia, 65.8% [2.5 µM]. The growth in the assay on MALME-3M melanoma is 45.9% [2.5 µM]; in the assay with MDA-MB-231 breast, 99.2% [2.5 µM]; in the assay with RXF 393 renal it was 20.5% [2.5 µM]; with SF-268 CNS, 61.6% [2.5 µM]; in the assay with SF-295 CNS, 8.69% [2.5 µM] (active); in the assay with SF-539 CNS it was -48.7% [2.5 µM] (active). The growth with UACC-257 melanoma was 31.9% [2.5 µM].

For `O=C1c2ccccc2C(=O)C(Cl)C1Cl` (centres undefined), the growth in the assay on NCI-H23 lung is 83.8%; in the assay on NCI-H226 lung, -74.2% (active); with NCI-H322M lung, 96.1%; with HOP-62 NSCLC, 87.9%; with NCI-H460 lung it was 101%; in the assay on HOP-92 NSCLC (10 µM), -62.4% (active). Moreover, the growth was -65% (active) in the assay on NCI-H522 lung; 104% in the assay on A549/ATCC NSCLC; 16.8% in the assay with 786-0 renal; -94.3% (active) in the assay on COLO 205 colon; 97.8% with DU-145 prostate; -7.91% (active) in the assay with K-562 leukemia. Further, the growth in the assay with MALME-3M melanoma was -98.5% (active); in the assay on RXF 393 renal, -9.44% (active); in the assay with SF-268 CNS, 87.5%; in the assay with SF-295 CNS it was 94.3%; in the assay on SF-539 CNS, 89.5%; with UACC-257 melanoma, 0.891% (active). For the same molecule, in the assay with M14 melanoma, the growth was 76.7%.

In the case of `COc1cccc2c1cc([N+](=O)[O-])c1c(C(=O)O)cc3c(c12)OCO3`, the growth in the assay on NCI-H23 lung was 56.4% and 93%; in the assay on NCI-H226 lung it was 79.8% and 107%; with NCI-H322M lung, 50.4% and 99%; in the assay on HOP-62 NSCLC, 82.4% and 101%; in the assay on NCI-H460 lung it was 33.5% and 106%; in the assay on HOP-92 NSCLC (10 µM) it was 84%. The growth is 35% and 63.9% in the assay on NCI-H522 lung; 76.6% and 116% in the assay with A549/ATCC NSCLC; 77.3% and 98.8% with 786-0 renal; -25.3% (active) and -56.5% (active) in the assay on COLO 205 colon; 15.6% and 118% in the assay with DU-145 prostate; 73.5% and 67.8% in the assay with K-562 leukemia. Further, the growth was 106% and 98.7% in the assay on MALME-3M melanoma; 88.4% and 106% in the assay on MDA-MB-231 breast; 49.1% and 101% in the assay with RXF 393 renal; 45.9% and 113% in the assay on SF-268 CNS; 44.9% and 90.4% with SF-295 CNS; 71.9% and 90% in the assay with SF-539 CNS. Also, the growth was 97.7% and 111% in the assay with UACC-257 melanoma; 84.5% and 99% with M14 melanoma.

As for `CC[C@@]1(O)C(=O)OCc2c1cc1n(c2=O)Cc2cc3ccccc3nc2-1`, the growth in the assay with NCI-H23 lung is -26.7% (active); in the assay on NCI-H226 lung, -54% (active); in the assay on NCI-H322M lung, -19.4% (active); in the assay on HOP-62 NSCLC, -10.3% (active); in the assay with NCI-H460 lung it was -25.8% (active); with NCI-H522 lung, -49% (active). Besides, the growth with A549/ATCC NSCLC is -21.1% (active); with 786-0 renal, -18.5% (active); with COLO 205 colon, -38% (active); with DU-145 prostate, -31.9% (active); in the assay on K-562 leukemia, 0.554% (active); with MALME-3M melanoma, -59.5% (active). Also, the growth in the assay on MDA-MB-231 breast is 28.6%; with RXF 393 renal it was 6.33% (active); in the assay on SF-268 CNS, 2.82% (active); in the assay with SF-295 CNS, -14.4% (active); in the assay with SF-539 CNS, -46.4% (active); with UACC-257 melanoma, -17.8% (active). The growth with M14 melanoma was -39% (active).

For the molecule `CC[C@@]1(O)C[C@H](OC2CC(N(C)C)C(OC3CC(O)C(OC4CCC(=O)C(C)O4)C(C)O3)C(C)O2)c2c(cc3c(c2O)C(=O)c2c(O)ccc(O)c2C3=O)[C@H]1C(=O)OC` (some centres undefined), the growth is -8.87% (active) with NCI-H23 lung; -55.7% (active) in the assay with NCI-H226 lung; -17.8% (active) in the assay on NCI-H322M lung; 5.22% (active) with HOP-62 NSCLC; -14.4% (active) with NCI-H460 lung; -48.1% (active) in the assay on NCI-H522 lung. Moreover, the growth in the assay with A549/ATCC NSCLC is -10.6% (active); in the assay with 786-0 renal it was 17.3%; in the assay with COLO 205 colon, 11.1%; in the assay on DU-145 prostate, 1.38% (active); in the assay with K-562 leukemia it was 0.0817% (active); in the assay on MALME-3M melanoma it was -12.2% (active). Also, the growth with MDA-MB-231 breast was 28.4%; in the assay on RXF 393 renal it was 12.6%; in the assay with SF-268 CNS, 22.7%; with SF-295 CNS it was 8.52% (active); with SF-539 CNS, -5.75% (active); in the assay on UACC-257 melanoma, -30.9% (active). The growth in the assay on M14 melanoma was 3.55% (active).

With `COC1=C(C)C(=O)C2=C(C1=O)C(CO)N1C(C#N)C3CC4C(C1C2N1CCOC41)N3C` (centres undefined), the growth with NCI-H23 lung is -45.1% (active); with NCI-H226 lung, -14.5% (active); in the assay with NCI-H322M lung, -23.7% (active); in the assay with HOP-62 NSCLC it was -42% (active); in the assay on NCI-H460 lung, -14.9% (active); with NCI-H522 lung, -83.2% (active). The growth is -3.64% (active) in the assay on A549/ATCC NSCLC; -21.9% (active) in the assay on 786-0 renal; -74.5% (active) with COLO 205 colon; 1.67% (active) in the assay with DU-145 prostate; -45.3% (active) in the assay on K-562 leukemia; -97.4% (active) in the assay with MALME-3M melanoma. Besides, the growth with MDA-MB-231 breast is -11.9% (active); in the assay on RXF 393 renal, -88.9% (active); in the assay with SF-268 CNS it was -13.6% (active); in the assay on SF-295 CNS, -29.7% (active); in the assay on SF-539 CNS it was -60.3% (active); with UACC-257 melanoma, 2.61% (active). In addition, the growth in the assay with M14 melanoma was -85.9% (active).

The record behind these values is PubChem BioAssay (NCI).
